The campaign covered roughly 65,000 compounds. About 450 (0.69%) were called active.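 Rule for the calls: active = HER2 level under 5% of the carrier-only control; inconclusive = no clear call, values can overlap the other calls; inactive = the rest.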 Only a selection was taken, and actives are over-represented in it overall.

Chain of Receptor tyrosine-protein kinase erbB-2 (Homo sapiens) (P04626 whole entry, looked up): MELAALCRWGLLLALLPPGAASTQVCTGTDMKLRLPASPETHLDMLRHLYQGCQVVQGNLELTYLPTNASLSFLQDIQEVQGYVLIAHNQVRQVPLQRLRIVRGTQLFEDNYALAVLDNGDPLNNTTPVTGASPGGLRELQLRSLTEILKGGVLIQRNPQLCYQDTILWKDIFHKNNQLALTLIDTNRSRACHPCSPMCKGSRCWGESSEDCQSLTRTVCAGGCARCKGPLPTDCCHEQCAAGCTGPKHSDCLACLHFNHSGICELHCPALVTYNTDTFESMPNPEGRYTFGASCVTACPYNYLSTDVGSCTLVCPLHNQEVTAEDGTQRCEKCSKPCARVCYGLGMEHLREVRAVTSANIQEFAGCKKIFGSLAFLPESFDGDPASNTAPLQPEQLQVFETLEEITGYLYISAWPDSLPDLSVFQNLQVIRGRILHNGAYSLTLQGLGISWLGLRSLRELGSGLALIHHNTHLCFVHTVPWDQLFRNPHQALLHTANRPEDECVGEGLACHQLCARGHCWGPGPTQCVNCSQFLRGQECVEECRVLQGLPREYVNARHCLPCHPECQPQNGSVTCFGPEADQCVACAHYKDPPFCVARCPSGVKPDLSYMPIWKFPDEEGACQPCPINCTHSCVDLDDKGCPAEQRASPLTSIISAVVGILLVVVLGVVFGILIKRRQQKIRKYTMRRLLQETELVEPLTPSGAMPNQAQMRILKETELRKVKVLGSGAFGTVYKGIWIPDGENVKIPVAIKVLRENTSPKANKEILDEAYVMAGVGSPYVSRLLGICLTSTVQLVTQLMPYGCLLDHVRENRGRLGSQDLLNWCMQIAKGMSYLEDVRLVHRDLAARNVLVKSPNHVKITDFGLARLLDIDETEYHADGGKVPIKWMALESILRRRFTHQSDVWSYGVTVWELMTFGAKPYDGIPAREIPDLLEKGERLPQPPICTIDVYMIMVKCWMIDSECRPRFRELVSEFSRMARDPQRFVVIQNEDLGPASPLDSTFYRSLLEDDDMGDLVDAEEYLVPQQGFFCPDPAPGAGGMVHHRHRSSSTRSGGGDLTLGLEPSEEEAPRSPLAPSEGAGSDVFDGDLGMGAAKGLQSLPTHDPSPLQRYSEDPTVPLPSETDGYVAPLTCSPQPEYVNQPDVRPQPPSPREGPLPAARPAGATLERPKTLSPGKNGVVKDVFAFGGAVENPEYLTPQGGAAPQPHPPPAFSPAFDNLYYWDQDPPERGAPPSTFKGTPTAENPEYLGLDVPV

The experiment concerns the target Receptor tyrosine-protein kinase erbB-2 (Homo sapiens) (UniProt P04626). The experiment in a line: inhibitors of Her2 protein expression, primary screen, SKBR-3 cells, AlphaScreen, 66K library (AID 645).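 Note: 100% = DMSO carrier and 0% = 500 nM PU-H71 HSP90 inhibitor; lower value means stronger loss of Her2 protein.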 Conditions: SKBR-3 HER2 protein level, 18-24 h, at 10 µM, active compounds read low. (In Alpha technology, singlet oxygen from a donor bead excites a nearby acceptor bead.)
As to `CC(C)Cn1c(N)c(C(=O)NCc2cccs2)c2nc3ccccc3nc21`, the HER2 level % of control is -24.2% (active).
The result for `CCn1nc(C(=O)OCC(=O)N2c3ccccc3CC2C)c2ccccc2c1=O` (stereo not given) reads 106% (inactive).
As to `O=C1c2oc3ccccc3c(=O)c2C(c2cccc(O)c2)N1c1ccccn1` (stereo not given), the HER2 level % of control is 95% (inactive).
The result for `Cn1c(=O)c2c(nc(N3CCCCCC3)n2CC(O)COc2ccc(Cl)cc2)n(C)c1=O` (stereo not given) reads 89% (inactive).
The result for `CCc1cc2c(=O)c(-c3ccon3)c(N)oc2cc1OC` reads 49.1% (inactive); that for `Cc1nnc(SCC(=O)NCc2cccs2)[nH]c1=O`, 87.7% (inactive); that for `Cc1ccccc1CN1CCN(C(=O)c2cccc(F)c2)CC1`, 79% (inactive).
The same measure for `Cc1cc(OCCN2CCCC2)ccc1C(C)C`: 63% (inactive).
On to `CCc1nc2ccccc2n(CCOCCOCCn2c(=O)c(CC)nc3ccccc32)c1=O`, for which the HER2 level % of control is 91.8% (inactive).
The result for `O=C(c1ccco1)N1CCN(C(=O)C2CC(c3ccc(F)cc3)=NO2)CC1` (stereo not given) reads 57.7% (inactive).
The result for `Cc1nc2sc(C(c3ccco3)N3CCOCC3)c(O)n2n1` (stereo not given) reads 51% (inactive).
`Cc1cc(C)nc(NC(=O)C(C)N2C(=O)c3ccccc3C2=O)n1` (stereo not given): the HER2 level % of control is 89.5% (inactive).
The result for `CC1(C)CC(=O)NC=C(c2ccccc2)C1` reads -32.3% (active); that for `Cc1ccc2c(CSc3nncs3)cc(=O)oc2c1`, 149% (inactive).
The same measure for `COC(=O)C1C(=O)c2c([nH]c(C(=O)OCCSC)c2C)CC1C` (stereo not given): 99.8% (inactive); for `CCOC(=O)CSc1nncc2ccc(OC)c(OC)c12`: 115% (inactive).
For the molecule `CCCN1C(=O)C(NS(=O)(=O)c2ccc(N)cc2)(C(F)(F)F)C(C(=O)OC)=C1C` (stereo not given), the HER2 level % of control was 126% (inactive).
The same measure for `CC(C)C[C@H](NC(=O)[C@@H]1O[C@H]1C(=O)O)C(=O)NCCCCN=C(N)N`: 100% (inactive); for `COc1cccc(C(=O)Nc2c3c(nn2-c2cccc(C)c2C)CS(=O)(=O)C3)c1OC`: 119% (inactive); for `CCn1c(SCC(=O)NCC2CCCO2)nc2cc(S(=O)(=O)N3CCCCC3)ccc21` (stereo not given): -27.6% (active).
The same measure for `O=C(O)C1C2C=CC(C2)C1C(=O)N1CCN(CCO)CC1` (stereo not given): 56.8% (inactive); for `Cc1cc(NC(=O)CCC(=O)N(c2cccc(F)c2)C(C(=O)NC2CCCC2)c2ccncc2)no1` (stereo not given): 97% (inactive); for `N#CC(C(N)=O)=C1CCC2(CC1)OCCCCO2`: 93.5% (inactive).
The same measure for `COc1ccc(-c2n[nH]c(C)c2-c2ccc(OC)c(OC)c2)c(O)c1`: 82.6% (inactive); for `O=C1c2ccccc2C(O)N1Cc1ccccc1Cl` (stereo not given): 99% (inactive).
For the molecule `CN(C)c1nc2n(c(=O)n1)CCO2`, the HER2 level % of control is 93.2% (inactive).
In the case of `COc1cc(Br)cc(/C=N/c2ncn[nH]2)c1O`, the HER2 level % of control is 92.3% (inactive).
For `CCOC(=O)N1CCN(C(=O)CN(c2ccc(C)c(C)c2)S(=O)(=O)c2ccccc2)CC1`, the HER2 level % of control is 224% (inactive).
The same measure for `O=C(NCCN=C1NS(=O)(=O)c2ccccc21)c1ccc(S(=O)(=O)N2CCOCC2)cc1`: 108% (inactive); for `CC1CCCC(C)N1C(=O)CN1CCN(c2nc(-c3ccc(F)cc3)cs2)CC1` (stereo not given): 90.1% (inactive).
The same measure for `Cc1cc(C(=O)Nc2c(C)n(C)n(-c3ccccc3)c2=O)cs1`: 91.6% (inactive).
The same measure for `CNC(=O)c1cc2c(ccc3ccccc32)oc1=N`: 74.1% (inactive); for `COC(=O)c1ccc(NC(=O)C(C)N2C(=O)c3ccccc3C2=O)cc1` (stereo not given): -18.9% (active).
For the molecule `CCOc1ccc(NCCC(=O)c2ccc3c(c2)OCO3)cc1`, the HER2 level % of control was 95.7% (inactive).
The result for `Cc1cc(NC(=O)CN2CCCCC2C)nc2c1c(=O)oc1ccccc12` (stereo not given) reads 70% (inactive).
Regarding `COc1ccccc1-n1nnnc1S(=O)(=O)Cc1ccc(Cl)cc1`, the HER2 level % of control was -1.27% (active).
The same measure for `CC1(C)CC(O)C(CCC(O)c2ccccc2)C(C)(C)N1` (stereo not given): 89.8% (inactive); for `N#CC1=C(SCc2ccccc2)NC(=O)C(C#N)C12CCCC2` (stereo not given): 88.2% (inactive); for `COc1ccc(OCC(=O)OCCN(C)C)cc1`: 117% (inactive).
The same measure for `Cc1ccc(S(=O)(=O)N2CCC(C(=O)N[C@@H](C)C(=O)NCc3ccccc3)CC2)cc1`: 102% (inactive); for `CCC(c1nnnn1Cc1ccccc1)N(Cc1cc2cc(OC)ccc2[nH]c1=O)CC1CCCO1` (stereo not given): 117% (inactive).
The same measure for `Cc1nc(C)c2c(c1C(F)(F)F)-c1ccccc1C2(F)F`: 78.7% (inactive); for `COc1ccc(C(c2nnnn2C2CCCCC2)N2CCN(c3ccccc3F)CC2)cc1` (stereo not given): 80.7% (inactive); for `Cn1c(=O)c2cn(-c3cccc4ccccc34)cc2n(C)c1=O`: 94.5% (inactive).
With `Nc1cc(=O)nc(SCc2ccccc2)n1Cc1ccco1`, the HER2 level % of control was 77% (inactive).
The same measure for `Cc1ccc(CCNC(=O)C2CCN(S(=O)(=O)N3CCCC3)CC2)cc1`: 107% (inactive).
The result for `COc1ccc(CN2CN(C(C)C)CSC2=S)cc1` reads 10.7% (inactive); that for `COc1ccc(-c2cc3n(n2)CCc2nc4ccccc4n2-3)cc1`, 74.2% (inactive).
The result for `CCOc1ccc(OCc2ccc(C(=O)Nc3cccc(C)n3)o2)cc1` reads 68.1% (inactive); that for `CCCCNC(=O)c1c[nH]c2ccc(S(=O)(=O)Nc3ccc(OCC)cc3)cc2c1=O`, 54.9% (inactive).
In the case of `CCN(CC)C(=O)C1CCC(C)(C(=O)O)C1(C)C` (stereo not given), the HER2 level % of control was 100% (inactive).
`CC(=O)Nc1ccc(S(=O)(=O)N2CCCC2C(=O)O)cc1` (stereo not given): the HER2 level % of control is 162% (inactive).
The result for `CCCC(C)n1[nH]c(=O)c2c(C)cc(C)nc21` (stereo not given) reads 90.1% (inactive); that for `Cn1c(=O)c2[nH]c(NCC3CCCO3)nc2n(-c2ccccc2)c1=O` (stereo not given), 83.7% (inactive).
The result for `Cc1ccccc1-n1c(SCC(=O)NCc2cccs2)nnc1-c1ccncc1` reads 108% (inactive); that for `c1ccc(-n2ncc(-c3nn[nH]n3)n2)cc1`, 88.5% (inactive).
The result for `Cn1c(=O)c2c(nc(CN3CCOCC3)n2Cc2ccccc2)n(C)c1=O` reads 75.7% (inactive); that for `OC(COc1ccc2ccccc2c1)CN1CCOCC1` (stereo not given), 113% (inactive).
As to `CC(C)(C)n1nnnc1C(c1ccc2ncccc2c1)N1CCSCC1` (stereo not given), the HER2 level % of control is 92.2% (inactive).
The same measure for `COCCCNC(=O)CCc1nc2cccnc2n1Cc1ccc(OC)cc1`: 96.5% (inactive).

These data come from PubChem BioAssay AID645 (SRMLSC, 2007).
